Source: PubChem BioAssay
Where “and” joins values, the source holds several entries; their conditions need not be identical. Equal values may be shown once. Calls of active or inactive are those of the source. Unless noted, no rule for the calls is given here.

Tests used:
[1] = P. berghei load reduction in hepatocytes – cell-based, HepG2, luciferase luminescence, HepG2 viability, primary screen (AID 624349; in the data active = parasite load remaining mostly below about 12%, no sharp cut-off; inactive = mostly above about 10%;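 also: 100% = mean of DMSO negative control wells on the same plate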); details: P. berghei liver stage in HepG2, luciferase luminescence, concentration not given here; parasite load remaining: stronger effect = lower value; viability: measured here: HepG2 viability without parasites
[2] = signal quenchers or enhancers, Cy5 substrate/SSB – biochemical, NIH Clinical Collection, E. coli SSB, artefact control for HCV NS3 helicase inhibitor project (AID 743268); details: Cy5-oligo bound E. coli SSB, fluorescence interference
[3] = test system: Hepatitis C virus NS3 helicase; test: blockers of NS3h binding to DNA – biochemical, fluorescence polarization, NIH Clinical Collection, primary screen (AID 743270); details: NS3 helicase binding to Cy5-dT15 DNA, stronger effect = higher value, concentration not given here
[4] = target: Single-stranded DNA-binding protein (Escherichia coli (strain K12)) (UniProt P0AGE0); test: SSB-ssDNA binding inhibitors – biochemical, fluorescence polarization, NIH Clinical Collection, counter-screen for HCV NS3 helicase inhibitor project (AID 743271; in the data active = inhibition above about 28%); details: E. coli SSB-DNA binding, stronger effect = higher value, concentration not given here
[5] = compounds distorting NS3 helicase fluorescence signal – biochemical, NIH Clinical Collection, artefact control for HCV NS3 helicase inhibitor project (AID 743272); details: fluorescence interference counterscreen, HCV NS3 helicase assay; stronger effect = lower value;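 also: HCV NS3 helicase with a Cy5 labelled single stranded DNA probe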
[6] = Wnt pathway potentiators raising nuclear beta-catenin – imaging, WNT3A-conditioned medium, mouse C2C12, NPC library, primary screen (AID 1117326; in the data active = nuclear beta-catenin stimulation mostly above about 4.2%, no sharp cut-off; inactive = mostly below about 10%); details: stronger effect = higher value
[7] = test system: Hepatitis C virus NS3 helicase; test: blockers of NS3h binding to ssDNA – biochemical, fluorescence polarization, LOPAC1280 library, primary screen (AID 687035; in the data active = inhibition above about 37%); details: Purified HCV NS3 helicase, Cy5-dT15 ssDNA binding fluorescence polarization; stronger effect = higher value; concentration not given here
[8] = compounds altering Cy5-DNA-NS3h complex signal – biochemical, LOPAC1280, artefact control for HCV NS3 helicase inhibitor project (AID 687037); details: Cy5-DNA-NS3h complex fluorescence interference counterscreen
[9] = test system: Neuropilin-2 / VEGF-C interaction (human); test: small molecules blocking Neuropilin-2/VEGF-C interaction – biochemical, microplate binding format, z-score (AID 743281); details: microplate NRP2/VEGF-C binding assay; stronger effect = lower value

Row | Compound | parasite load remaining [1] | viability [1] | fluorescence ratio [2] | inhibition [3] | inhibition [4] | fluorescence ratio [5] | nuclear beta-catenin stimulation ([6]; at 10 µM) | nuclear beta-catenin stimulation ([6]; stimulation, at 2 µM) [%] | inhibition [7] | fluorescence ratio (interference) [8] | z-score [9]
1 | CCOC(=O)O[C@]1(C(=O)OCCl)CC[C@H]2[C@@H]3CCC4=CC(=O)C=C[C@]4(C)[C@H]3[C@@H](O)C[C@@]21C | 196% (inactive) | 72.9% | 1.04 (inactive) | -0.4% (inactive) | 4.52% (inactive) | 1.05 (inactive) | -1.2% (inactive) | -0.3 |  |  | 
2 | C[C@@H]1C[C@H]2[C@@H]3CCC4=CC(=O)C=C[C@]4(C)[C@@]3(F)[C@@H](O)C[C@]2(C)[C@H]1C(=O)CO | 74.3% (inactive) | 70.8% | 0.96 (inactive) | -1.97% (inactive) | -1.97% (inactive) | 0.92 (inactive) | -1.6% (inactive) | 0.6 |  |  | 
3 | CC(=O)O[C@H]1C[C@@H]2CC[C@@H]3[C@H](CC[C@@]4(C)[C@H]3C[C@H]([N+]3(C)CCCCC3)[C@@H]4OC(C)=O)[C@@]2(C)C[C@@H]1N1CCCCC1 | 67.6% (inactive) and 50.8% (inactive) | 76.1% and 73.5% | 1 (inactive) | -0.22% (inactive) | 5.91% (inactive) | 1 (inactive) | -1.4% (inactive) | -1.2 |  |  | 
4 | Nc1ncnc2nc[nH]c12 | 110% (inactive) and 37.4% (inactive) | 91.6% and 128% |  |  |  |  | -2.6% (inactive) | -0.4 |  |  | 
5 | C[C@@H]1C[C@H]2[C@@H]3C[C@H](F)C4=CC(=O)C(Cl)=C[C@]4(C)[C@@]3(F)[C@@H](O)C[C@]2(C)[C@@]1(O)C(=O)CO | 117% (inactive) | 79.4% | 1 (inactive) | 6.73% (inactive) | 7.6% (inactive) | 0.96 (inactive) | 1.5% (inactive) | 1.3 |  |  | 
6 | C[C@H](NC(CCc1ccccc1)C(=O)O)C(=O)N1CCC[C@H]1C(=O)O (some centres undefined) | 94.1% (inactive) and 49.6% (inactive) | 70.8% and 156% | 1.07 (inactive) | 1.19% (inactive) | 2.98% (inactive) | 1 (inactive) | -0.9% (inactive) | -2.8 | -5% (inactive) | 1 (inactive) | 0.126 (inactive)
7 | COC1=C(OC)C(=O)C(CCCCCCCCCCO)=C(C)C1=O | 97.9% (inactive) and 55.5% (inactive) | 71.1% and 140% | 0.94 (inactive) | -2.77% (inactive) | 2.98% (inactive) | 0.94 (inactive) | -0.4% (inactive) | -1.8 |  |  | -0.18 (inactive)
8 | C#C[C@]1(O)CC[C@H]2[C@@H]3CCc4cc(O)ccc4[C@H]3CC[C@@]21C | 111% (inactive) | 66.2% | 0.98 (inactive) | 1.98% (inactive) | -0.87% (inactive) | 0.92 (inactive) | 1.5% (inactive) | 0.8 |  |  | 
